Measurements as given in PubChem BioAssay (NCI).
Compounds without any hit were thinned out: in the full panel of roughly 79,000, 15% have a hit. No stated cut-off is given here; in the data, active means growth inhibition above about 70%; inactive means the rest.

What was measured:
[1] = NCI Yeast Anticancer Drug Screen. Data for the rad50 strain (AID 155);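 further: 0% = growth of vehicle-only cultures of the same strain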; details: S. cerevisiae rad50 strain growth inhibition; at 50.0 µM; stronger effect = higher value
Summary of the method: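 Growth of the mutant yeast was measured after compound exposure and referenced to vehicle-treated cultures.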

[2] = NCI Yeast Anticancer Drug Screen. Data for the mec2-1 strain (AID 157); details: S. cerevisiae mec2-1 strain, at 50.0 µM, stronger effect = higher value
Summary of the method: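 Cells of the genetically defined mec2-1 yeast strain are incubated with test compound. Inhibition of growth is calculated against vehicle-treated controls.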

[3] = NCI Yeast Anticancer Drug Screen. Data for the sgs1 mgt1 strain (AID 161);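 further: 0% = growth of cultures given vehicle only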; details: S. cerevisiae sgs1 mgt1 strain, at 50.0 µM, stronger effect = higher value
Summary of the method: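 Inhibition of yeast growth, normalised to vehicle-treated controls, is reported for a strain bearing genetic alterations in DNA damage repair.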

[4] = NCI Yeast Anticancer Drug Screen. Data for the cln2 rad14 strain (AID 165);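 further: 0% = growth equal to vehicle treated cultures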; details: S. cerevisiae cln2 rad14 strain, at 50.0 µM, stronger effect = higher value
Summary of the method: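 The screen exposed genetically defined yeast (cln2 rad14) to test compounds and scored growth inhibition relative to vehicle-treated controls.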

[5] = NCI Yeast Anticancer Drug Screen. Data for the bub3 strain (AID 167); details: S. cerevisiae bub3 mutant strain, at 50.0 µM, stronger effect = higher value
Summary of the method: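 Whole-cell yeast assay. The mutant strain was incubated with compounds, and growth inhibition was determined by comparison with vehicle-treated cells.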

[6] = NCI Yeast Anticancer Drug Screen. Data for the mlh1 rad18 strain (AID 175); details: S. cerevisiae mlh1 rad18 strain growth inhibition; at 50.0 µM; stronger effect = higher value
Summary of the method: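 Compound-treated yeast growth, normalised to vehicle controls. Strain bears defined DNA repair mutations.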

Measured: growth inhibition

O=C(O)CC(O)c1ccccc1 (configuration not stated)
inactive: [1] 30.8% | [2] 13.6% | [3] 16.6% | [4] 17.1% | [5] -0.95% | [6] 18.6%

O=C(CCc1cc(-c2ccccc2)nc(=S)[nH]1)Nc1ccccc1[N+](=O)[O-]
inactive: [1] 10% | [2] -8.05% | [3] 9% | [4] 29.6% | [5] 15.5% | [6] 7.25%

CN(C)CC1CCCCC1O (configuration not stated)
inactive: [1] -4.75% | [2] -5.85% | [3] -5.3% | [4] 25.1% | [5] 1.95% | [6] -7.35%

O=C/C(=C(/Br)I)c1ccccc1
inactive: [1] 5.25% | [2] 2.85% | [3] 24.9% | [4] 8.7% | [5] 8.7% | [6] -27.1%

C(=N\OCc1ccccc1)/c1ncccc1C1OCCO1
inactive: [1] -10.6% | [2] -23.1% | [3] -0.5% | [4] 20.2% | [5] -5.8% | [6] -8.75%

O=C(O)c1cc(C(=O)O)cc(N(CCO)CCO)c1
inactive: [1] -19.1% | [2] -6.45% | [3] -6.8% | [4] -17.6% | [5] 21.8% | [6] -14.2%

CCCCOC(=S)Nc1ccc(S(=O)(=O)c2ccc(NC(=S)OCCCC)cc2)cc1
inactive: [1] 23.4% | [2] 0.15% | [3] 13.4% | [4] 9.35% | [5] -4.9% | [6] -9.65%

CC1(c2cccs2)C(=O)NC(=O)N1C(=O)CCl (configuration not stated)
inactive: [1] 6.8% | [2] 4.55% | [3] -6.65% | [4] -2.75% | [5] 9.3% | [6] 5.55%

NCCNCCCNCCN
inactive: [1] 7.85% | [2] -2.4% | [3] 7.95% | [4] -2.45% | [5] 27.4% | [6] 6.45%

C/C=C1\CN2CCc3c([nH]c4ccccc34)C2C=C1CCO (configuration not stated)
inactive: [1] -19.1% | [2] -34.4% | [3] -26.4% | [4] -13.2% | [5] -41.1% | [6] -43.7%

CCOc1ncc(C(=O)c2ccc(C)cc2)c(OCC)n1
inactive: [1] -8.55% | [2] -20.4% | [3] -6.2% | [4] -58.9% | [5] 3.6% | [6] -20.4%

N#CC1(OC2OC(CO)C(O)C(O)C2O)C=CCC1 (configuration not stated)
inactive: [1] 8.1% | [2] -33% | [3] 4.45% | [4] -7.45% | [5] -12.9% | [6] -3.05%

CC1C(=O)CCC2C1(C)CCC1C2(C)CCC2(C)C3CC(C)(C)CCC3(C)CCC12C (configuration not stated)
inactive: [1] 18.4% | [2] -9.05% | [3] 17.4% | [4] 9.2% | [5] 22.9% | [6] 16.8%

Cc1cc(C(c2ccccc2)c2cc(C)cc(C(C)(C)CC(C)(C)C)c2O)c(O)c(C(C)(C)CC(C)(C)C)c1
inactive: [1] 3.9% | [2] 5% | [3] -10% | [4] 20.8% | [5] 5.2% | [6] 8%

CCc1nc(Nc2cccc(C)c2)c2cnn(-c3ccccc3)c2n1
inactive: [1] -0.85% | [2] -15.6% | [3] -2.3% | [4] -22.5% | [5] -3.05% | [6] -13.8%

CC(=O)Nc1ccc(S(=O)(=O)CCN2C(=O)c3ccccc3C2=O)cc1
inactive: [1] -4.55% | [2] -8.85% | [3] 12.3% | [4] -62.5% | [5] 4.35% | [6] -16.8%

CNC(=S)N(C1CCCCC1)C1CCCCC1
inactive: [1] 26% | [2] -13.4% | [3] -2.2% | [4] -15% | [5] -10.1% | [6] 37%

c1ccc(Nc2ccc3ccccc3n2)cc1
inactive: [1] 40.6% | [2] 4.75% | [3] 40.5% | [4] 14% | [5] -1.8% | [6] 16.4%

NC(=O)N/N=C(/CC1C(=O)Oc2ccccc21)c1ccccc1O (configuration not stated)
inactive: [1] -8.35% | [2] -4.7% | [3] -9.7% | [4] -14.3% | [5] -24.9% | [6] 14%

O=C1COC(=O)N1
inactive: [1] -6.85% | [2] -22.4% | [3] -3.45% | [4] -3.35% | [5] 0.2% | [6] 8.25%

Cc1ccc2c(c1)[nH]c(=S)n2/C=C1\C(=O)Oc2ccccc2C1=O
inactive: [1] -43.8% | [2] -42.1% | [3] -44.4% | [4] -31.7% | [5] -42% | [6] -46%

CSC#CC(Sc1c(Cl)c(Cl)c(Cl)c(Cl)c1Cl)=C(Sc1c(Cl)c(Cl)c(Cl)c(Cl)c1Cl)Sc1c(Cl)c(Cl)c(Cl)c(Cl)c1Cl
inactive: [1] 2.55% | [2] -0.8% | [3] -1.7% | [4] -3.6% | [5] -0.6% | [6] -15.5%

S=C(NNC1=NCCN1)Nc1ccccc1
inactive: [1] -54% | [2] -19.9% | [3] -19.8% | [4] 3.15% | [5] -20.9% | [6] -12.7%

CC(=O)OC1CCC2(C)C3CCC4(C)C(C(C)CCCC(C)C)CCC4C3CC(=O)C23CC13 (configuration not stated)
inactive: [1] 32% | [2] -3.85% | [3] 13.2% | [4] 6.9% | [5] -6.3% | [6] 17.9%

Cc1ccc(C(=N)c2ccccc2Cc2cccc3ccccc23)c2ccccc12
inactive: [1] 12.4% | [2] -22.1% | [3] -30.2% | [4] -36.9% | [5] -34.4% | [6] -15.6%

O=c1cc(-c2ccc3ccccc3n2)oc2ccccc12
inactive: [1] -16.4% | [2] 2.5% | [3] 3.7% | [4] 28.3% | [5] -1.95% | [6] -4.2%

O=[N+]([O-])c1ccc(F)c(Cl)c1F
inactive: [1] 15.8% | [2] -6.65% | [3] -2.15% | [4] -20.9% | [5] -12.7% | [6] -3.45%

CCC(O)C(CC)CC (configuration not stated)
inactive: [1] 13.8% | [2] -19.7% | [3] -4.2% | [4] 17% | [5] -10.2% | [6] 14.9%

CC1=C/C(=N\NC(=O)c2ccc[n+](C)c2)CC(C)(C)C1
inactive: [1] 18.7% | [2] 2.2% | [3] 6% | [4] 18.4% | [5] -5.4% | [6] 12.2%

CN(C)CC1CCC(CN(C)C)C1=NO (configuration not stated)
inactive: [1] 13.7% | [2] -2.55% | [3] -4.1% | [4] 7.4% | [5] -1.5% | [6] 6.45%

Nc1nc(-c2ccccc2)nc(-c2ccccc2)n1
inactive: [1] -2.95% | [2] -7.05% | [3] -8.4% | [4] -14.2% | [5] -21.7% | [6] -16.4%

COc1ccc2nc(-c3ccccc3)cc(OCC(=O)O)c2c1
inactive: [1] -30.2% | [2] 21.2% | [3] -7.5% | [4] -13.1% | [5] 10.1% | [6] -15.8%

Cc1ccc(CO)c(O)c1
inactive: [1] 8.65% | [2] -7.25% | [3] -5.55% | [4] 6.4% | [5] 3.75% | [6] 2.15%

S=C(OCCCCCn1cnc2c(=S)nc[nH]c21)Oc1ccccc1
inactive: [1] -13% | [2] 16% | [3] 7.1% | [4] -45.8% | [5] -5.25% | [6] -12.7%

CC(C)(C)c1cc[n+](C[n+]2ccc(C(C)(C)C)cc2)cc1
inactive: [1] 4.8% | [2] -12.2% | [3] -0.45% | [4] -13.4% | [5] -22.9% | [6] -5%

OC1C2CCC(C2)C1CN1CCOCC1 (configuration not stated)
inactive: [1] -6% | [2] -3.35% | [3] -8.1% | [4] 1.85% | [5] 4.95% | [6] 1.7%

N#CCCS(=O)(=O)O
inactive: [1] 29.1% | [2] 21.9% | [3] -6.9% | [4] 1.95% | [5] 15.9% | [6] 13.8%

O=C(CCn1[nH]c(=O)c(Cl)c(Cl)c1=O)NNC(=O)C[n+]1ccccc1
inactive: [1] -4.2% | [2] -8.9% | [3] -28.3% | [4] 34.2% | [5] -7.05% | [6] -25.1%

CCN(CC)CCOCC(=O)Nc1ccccc1C
inactive: [1] -17.3% | [2] 4.8% | [3] 4.95% | [4] -37.5% | [5] 22.8% | [6] 26.6%

O=C(O)CNc1ccc([N+](=O)[O-])cc1C(=O)O
inactive: [1] -1.25% | [2] -1% | [3] 2.75% | [4] 7.4% | [5] -6.7% | [6] -5.95%

[N-]=[N+]=Nc1ccccc1C(=O)NC(=O)Nc1ccccc1
inactive: [1] -14.1% | [2] 1.95% | [3] 5.5% | [4] -19.2% | [5] 2.45% | [6] -2.1%

O=C1CN(c2cccc(C(F)(F)F)c2)C(=O)CN1/N=C/c1ccc(O)c(O)c1
inactive: [1] 3.4% | [2] -0.1% | [3] -5.3% | [4] -2.3% | [5] 2.4% | [6] 27.6%
